Test results from ChEMBL document CHEMBL1961873, “Compounds: GSK PKIS; Assays: Nanosyn kinase panel” (2012).

Key:
[1] = target: Dual specificity protein kinase CLK3 (Homo sapiens) (UniProt P49761); conditions: at 1 µM;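 also: each value is the mean inhibition of CLK3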
[2] = target: Dual specificity tyrosine-phosphorylation-regulated kinase 1A (Homo sapiens) (UniProt Q13627); conditions: at 0.1 µM
[3] = target: Dual specificity tyrosine-phosphorylation-regulated kinase 1A (Homo sapiens) (UniProt Q13627); conditions: at 1 µM
[4] = target: Dual specificity tyrosine-phosphorylation-regulated kinase 1B (Homo sapiens) (UniProt Q9Y463); conditions: at 0.1 µM
[5] = target: Dual specificity tyrosine-phosphorylation-regulated kinase 1B (Homo sapiens) (UniProt Q9Y463); conditions: at 1 µM
[6] = target: T1, Dual specificity tyrosine-phosphorylation-regulated kinase 2 (Homo sapiens) (UniProt Q92630); conditions: at 0.1 µM
T1 sequence (whole entry): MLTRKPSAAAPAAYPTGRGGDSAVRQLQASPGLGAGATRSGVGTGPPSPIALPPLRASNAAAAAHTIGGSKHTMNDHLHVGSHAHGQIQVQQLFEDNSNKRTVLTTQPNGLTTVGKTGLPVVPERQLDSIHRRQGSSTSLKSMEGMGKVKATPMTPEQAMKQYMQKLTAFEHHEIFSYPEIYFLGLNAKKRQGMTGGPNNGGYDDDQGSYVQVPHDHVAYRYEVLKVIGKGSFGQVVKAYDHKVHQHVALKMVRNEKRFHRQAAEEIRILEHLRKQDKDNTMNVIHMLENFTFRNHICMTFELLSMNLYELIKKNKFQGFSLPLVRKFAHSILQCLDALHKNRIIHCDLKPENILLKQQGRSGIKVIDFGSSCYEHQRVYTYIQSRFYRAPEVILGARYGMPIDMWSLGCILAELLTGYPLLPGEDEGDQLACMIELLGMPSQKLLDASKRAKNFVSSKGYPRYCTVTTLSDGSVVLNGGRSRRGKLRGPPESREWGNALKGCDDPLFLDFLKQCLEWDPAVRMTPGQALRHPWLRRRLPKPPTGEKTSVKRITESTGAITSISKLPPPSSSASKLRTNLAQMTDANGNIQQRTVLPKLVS

[7] = target: T1, Dual specificity tyrosine-phosphorylation-regulated kinase 2 (Homo sapiens); conditions: at 1 µM
[8] = target: Glycogen synthase kinase-3 alpha (Homo sapiens) (UniProt P49840); conditions: at 0.1 µM
[9] = target: Glycogen synthase kinase-3 alpha (Homo sapiens) (UniProt P49840); conditions: at 1 µM
[10] = target: Glycogen synthase kinase-3 beta (Homo sapiens) (UniProt P49841); conditions: at 0.1 µM
[11] = target: Glycogen synthase kinase-3 beta (Homo sapiens) (UniProt P49841); conditions: at 1 µM
[12] = target: Homeodomain-interacting protein kinase 1 (Homo sapiens) (UniProt Q86Z02); conditions: at 0.1 µM
[13] = target: Homeodomain-interacting protein kinase 1 (Homo sapiens) (UniProt Q86Z02); conditions: at 1 µM
[14] = target: T2, Homeodomain-interacting protein kinase 4 (Homo sapiens) (UniProt Q8NE63); conditions: at 0.1 µM
T2 sequence (whole entry): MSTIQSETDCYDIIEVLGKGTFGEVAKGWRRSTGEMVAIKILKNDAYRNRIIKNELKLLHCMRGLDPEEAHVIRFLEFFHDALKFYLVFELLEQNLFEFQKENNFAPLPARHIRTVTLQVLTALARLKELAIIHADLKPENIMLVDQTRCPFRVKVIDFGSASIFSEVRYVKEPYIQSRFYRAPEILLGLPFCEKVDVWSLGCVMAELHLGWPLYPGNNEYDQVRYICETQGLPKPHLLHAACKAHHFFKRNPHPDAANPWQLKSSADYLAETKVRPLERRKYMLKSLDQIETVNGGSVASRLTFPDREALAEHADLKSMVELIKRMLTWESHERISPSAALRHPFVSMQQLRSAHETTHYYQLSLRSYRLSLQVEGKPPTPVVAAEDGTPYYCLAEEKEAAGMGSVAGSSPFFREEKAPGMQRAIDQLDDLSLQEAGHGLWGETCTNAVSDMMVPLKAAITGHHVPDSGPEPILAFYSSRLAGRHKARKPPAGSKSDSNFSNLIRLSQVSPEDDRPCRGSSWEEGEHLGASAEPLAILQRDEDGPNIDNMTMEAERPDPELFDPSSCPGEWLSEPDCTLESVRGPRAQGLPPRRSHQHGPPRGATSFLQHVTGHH

[15] = target: T2, Homeodomain-interacting protein kinase 4 (Homo sapiens); conditions: at 1 µM
[16] = target: Mitogen-activated protein kinase 9 (Homo sapiens) (UniProt P45984); conditions: at 0.1 µM
[17] = target: Mitogen-activated protein kinase 9 (Homo sapiens) (UniProt P45984); conditions: at 1 µM
[18] = target: Mitogen-activated protein kinase 1 (Homo sapiens) (UniProt P28482); conditions: at 0.1 µM
[19] = target: Mitogen-activated protein kinase 1 (Homo sapiens) (UniProt P28482); conditions: at 1 µM
[20] = target: Mitogen-activated protein kinase 3 (Homo sapiens) (UniProt P27361); conditions: at 0.1 µM;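 also: each value is a mean inhibition figure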
Sequence of Mitogen-activated protein kinase 3 (Homo sapiens) (P27361 whole entry): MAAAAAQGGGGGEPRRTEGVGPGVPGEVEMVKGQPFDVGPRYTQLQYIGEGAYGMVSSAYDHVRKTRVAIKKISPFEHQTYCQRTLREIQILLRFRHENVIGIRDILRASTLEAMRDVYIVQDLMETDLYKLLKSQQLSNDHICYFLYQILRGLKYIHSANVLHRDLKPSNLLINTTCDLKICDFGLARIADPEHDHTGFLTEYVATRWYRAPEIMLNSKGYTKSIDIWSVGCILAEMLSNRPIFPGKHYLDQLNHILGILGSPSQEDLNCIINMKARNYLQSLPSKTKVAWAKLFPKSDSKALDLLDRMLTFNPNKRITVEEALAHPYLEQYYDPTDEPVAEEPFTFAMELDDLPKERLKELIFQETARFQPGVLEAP

Sequence of Dual specificity protein kinase CLK3 (Homo sapiens) (P49761 whole entry, looked up): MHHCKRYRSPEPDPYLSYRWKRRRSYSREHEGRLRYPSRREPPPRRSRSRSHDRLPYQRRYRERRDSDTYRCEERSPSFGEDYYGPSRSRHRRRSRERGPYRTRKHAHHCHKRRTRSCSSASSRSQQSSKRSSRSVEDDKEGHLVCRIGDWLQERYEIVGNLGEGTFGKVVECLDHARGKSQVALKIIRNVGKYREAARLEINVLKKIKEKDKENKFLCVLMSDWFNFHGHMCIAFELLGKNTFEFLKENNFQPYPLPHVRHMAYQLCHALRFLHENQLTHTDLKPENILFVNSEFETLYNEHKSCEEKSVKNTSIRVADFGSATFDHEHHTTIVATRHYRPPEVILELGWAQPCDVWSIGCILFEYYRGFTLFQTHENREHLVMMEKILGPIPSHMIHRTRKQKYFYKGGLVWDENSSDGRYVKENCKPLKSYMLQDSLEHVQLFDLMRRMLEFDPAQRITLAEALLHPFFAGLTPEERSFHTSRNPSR
Sequence of Glycogen synthase kinase-3 alpha (Homo sapiens) (P49840 2-483 limits assumed): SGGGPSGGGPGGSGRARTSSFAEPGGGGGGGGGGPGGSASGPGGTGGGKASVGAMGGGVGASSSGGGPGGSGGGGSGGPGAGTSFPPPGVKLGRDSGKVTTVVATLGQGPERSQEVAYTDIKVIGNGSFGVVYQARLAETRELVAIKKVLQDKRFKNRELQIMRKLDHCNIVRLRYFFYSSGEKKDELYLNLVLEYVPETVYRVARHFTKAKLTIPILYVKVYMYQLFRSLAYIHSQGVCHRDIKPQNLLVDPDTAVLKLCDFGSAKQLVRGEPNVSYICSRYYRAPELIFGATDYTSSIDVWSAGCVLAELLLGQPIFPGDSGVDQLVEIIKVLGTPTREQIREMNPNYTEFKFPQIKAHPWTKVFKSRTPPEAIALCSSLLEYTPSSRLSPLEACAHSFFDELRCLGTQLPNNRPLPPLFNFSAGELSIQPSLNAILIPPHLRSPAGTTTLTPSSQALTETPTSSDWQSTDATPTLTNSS
Sequence of Mitogen-activated protein kinase 1 (Homo sapiens) (P28482 whole entry): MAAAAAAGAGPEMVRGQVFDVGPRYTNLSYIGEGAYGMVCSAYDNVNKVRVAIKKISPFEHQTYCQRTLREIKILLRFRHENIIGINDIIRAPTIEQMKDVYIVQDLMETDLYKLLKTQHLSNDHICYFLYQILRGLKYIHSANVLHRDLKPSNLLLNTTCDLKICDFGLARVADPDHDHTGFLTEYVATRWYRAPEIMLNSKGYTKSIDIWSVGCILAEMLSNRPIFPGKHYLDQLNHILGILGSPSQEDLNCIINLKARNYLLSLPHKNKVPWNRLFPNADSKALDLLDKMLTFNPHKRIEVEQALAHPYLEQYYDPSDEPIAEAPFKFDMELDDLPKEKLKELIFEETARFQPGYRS
Sequence of Mitogen-activated protein kinase 9 (Homo sapiens) (P45984 whole entry, looked up): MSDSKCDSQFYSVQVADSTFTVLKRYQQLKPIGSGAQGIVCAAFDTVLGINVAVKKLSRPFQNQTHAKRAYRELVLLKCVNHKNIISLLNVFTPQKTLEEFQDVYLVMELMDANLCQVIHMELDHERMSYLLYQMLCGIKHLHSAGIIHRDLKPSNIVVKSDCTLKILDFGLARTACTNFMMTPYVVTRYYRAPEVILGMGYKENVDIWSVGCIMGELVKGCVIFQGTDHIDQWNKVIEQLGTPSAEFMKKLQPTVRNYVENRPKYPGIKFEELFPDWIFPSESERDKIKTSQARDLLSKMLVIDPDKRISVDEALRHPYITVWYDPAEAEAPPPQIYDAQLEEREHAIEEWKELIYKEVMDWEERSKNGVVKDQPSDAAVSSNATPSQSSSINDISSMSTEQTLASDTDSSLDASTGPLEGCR
Sequence of Dual specificity tyrosine-phosphorylation-regulated kinase 1B (Homo sapiens) (Q9Y463 whole entry, looked up): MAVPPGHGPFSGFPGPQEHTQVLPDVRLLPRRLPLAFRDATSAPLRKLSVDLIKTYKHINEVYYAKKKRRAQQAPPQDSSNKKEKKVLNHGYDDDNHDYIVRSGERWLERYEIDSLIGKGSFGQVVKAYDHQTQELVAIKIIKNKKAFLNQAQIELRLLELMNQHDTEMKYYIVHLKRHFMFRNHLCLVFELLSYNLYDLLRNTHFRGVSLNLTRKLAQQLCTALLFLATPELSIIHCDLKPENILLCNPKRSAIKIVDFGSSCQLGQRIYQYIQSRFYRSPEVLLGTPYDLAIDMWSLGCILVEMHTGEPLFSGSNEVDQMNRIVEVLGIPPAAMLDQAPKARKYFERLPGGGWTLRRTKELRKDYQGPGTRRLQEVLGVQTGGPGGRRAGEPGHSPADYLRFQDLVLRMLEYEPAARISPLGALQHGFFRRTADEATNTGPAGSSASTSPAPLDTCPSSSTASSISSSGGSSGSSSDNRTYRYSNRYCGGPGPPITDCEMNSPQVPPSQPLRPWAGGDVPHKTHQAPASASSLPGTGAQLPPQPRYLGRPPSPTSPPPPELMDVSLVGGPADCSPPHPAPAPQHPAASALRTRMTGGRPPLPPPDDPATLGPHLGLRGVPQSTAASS
Sequence of Glycogen synthase kinase-3 beta (Homo sapiens) (P49841 whole entry, looked up): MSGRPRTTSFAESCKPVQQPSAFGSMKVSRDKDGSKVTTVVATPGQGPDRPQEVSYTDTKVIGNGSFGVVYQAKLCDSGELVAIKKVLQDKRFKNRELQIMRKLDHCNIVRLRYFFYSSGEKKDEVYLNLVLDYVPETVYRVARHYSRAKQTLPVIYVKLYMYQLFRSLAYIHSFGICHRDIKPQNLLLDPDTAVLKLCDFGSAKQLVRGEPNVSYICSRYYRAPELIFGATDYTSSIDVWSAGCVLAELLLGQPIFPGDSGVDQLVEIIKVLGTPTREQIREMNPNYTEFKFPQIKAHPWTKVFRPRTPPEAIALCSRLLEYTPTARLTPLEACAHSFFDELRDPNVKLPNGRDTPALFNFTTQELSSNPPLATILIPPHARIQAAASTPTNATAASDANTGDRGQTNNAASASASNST
Sequence of Homeodomain-interacting protein kinase 1 (Homo sapiens) (Q86Z02 whole entry, looked up): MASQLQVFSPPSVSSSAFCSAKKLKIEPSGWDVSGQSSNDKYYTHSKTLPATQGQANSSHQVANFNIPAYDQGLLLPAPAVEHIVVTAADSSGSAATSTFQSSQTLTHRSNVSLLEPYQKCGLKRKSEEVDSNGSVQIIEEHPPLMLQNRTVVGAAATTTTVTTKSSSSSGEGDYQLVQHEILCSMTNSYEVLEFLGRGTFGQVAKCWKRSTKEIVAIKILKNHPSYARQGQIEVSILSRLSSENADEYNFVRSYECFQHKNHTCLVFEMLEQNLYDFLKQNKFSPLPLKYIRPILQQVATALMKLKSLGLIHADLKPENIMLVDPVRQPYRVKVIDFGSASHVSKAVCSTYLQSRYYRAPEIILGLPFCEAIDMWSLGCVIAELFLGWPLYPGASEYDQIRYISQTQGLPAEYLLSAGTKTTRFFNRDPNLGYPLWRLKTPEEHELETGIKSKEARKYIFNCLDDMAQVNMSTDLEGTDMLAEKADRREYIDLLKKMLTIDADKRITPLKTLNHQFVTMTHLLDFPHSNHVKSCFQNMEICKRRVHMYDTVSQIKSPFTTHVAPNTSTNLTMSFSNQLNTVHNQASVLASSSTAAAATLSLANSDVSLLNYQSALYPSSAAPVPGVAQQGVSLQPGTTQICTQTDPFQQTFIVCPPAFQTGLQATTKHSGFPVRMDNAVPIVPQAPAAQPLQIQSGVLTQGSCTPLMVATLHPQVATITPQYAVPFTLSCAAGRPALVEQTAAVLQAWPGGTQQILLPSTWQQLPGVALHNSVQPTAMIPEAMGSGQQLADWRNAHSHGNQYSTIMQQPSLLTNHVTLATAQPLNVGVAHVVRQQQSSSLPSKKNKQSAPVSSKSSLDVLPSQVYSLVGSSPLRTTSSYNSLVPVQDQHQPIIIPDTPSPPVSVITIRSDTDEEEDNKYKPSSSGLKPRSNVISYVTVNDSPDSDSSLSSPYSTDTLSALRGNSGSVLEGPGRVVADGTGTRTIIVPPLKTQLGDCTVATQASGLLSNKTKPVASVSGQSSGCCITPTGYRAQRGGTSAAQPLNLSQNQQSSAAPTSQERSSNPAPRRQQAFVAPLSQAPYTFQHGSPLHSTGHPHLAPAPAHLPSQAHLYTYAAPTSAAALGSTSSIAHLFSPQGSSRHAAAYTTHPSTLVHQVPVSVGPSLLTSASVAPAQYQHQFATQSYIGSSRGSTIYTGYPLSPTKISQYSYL

Structure (SMILES)	inhibition [1]	inhibition [2]	inhibition [3]	inhibition [4]	inhibition [5]	inhibition [6]	inhibition [7]	inhibition [8]	inhibition [9]	inhibition [10]	inhibition [11]	inhibition [12]	inhibition [13]	inhibition [14]	inhibition [15]	inhibition [16]	inhibition [17]	inhibition [18]	inhibition [19]	inhibition [20]
CCn1c(-c2nonc2N)nc2c(C#CC(C)(C)O)ncc(OC3CCNCC3)c21	0.2%	1.61%	-0.11%	0.14%	1.34%	2.3%	3.89%	12.3%	48.9%	10%	51.8%	0.21%	4.91%	1.04%	2.64%	4.13%	6.93%	4.51%	7.43%	4.27%
COc1cc2c(cc1Nc1nc(Nc3ccsc3C(N)=O)c3cc[nH]c3n1)N(C(=O)CN(C)C)CCC2(C)C	4.74%	4.97%	15.5%	1.64%	10.2%	4.55%	6.57%	7.63%	21.1%	5.85%	17%	0.05%	7.66%	-0.16%	6.13%	7.73%	13.9%	4.87%	12.2%	3.02%
NC(=O)c1sc(-n2cnc3ccc(C(F)(F)F)cc32)cc1OCc1ccccc1Br	4.85%	2.74%	8.54%	-0.4%	2.27%	2.93%	4.03%	1.26%	7.48%	-0.61%	3.8%	0.1%	2.51%	1.27%	4.18%	3.06%	5.5%	2.67%	4.49%	3.25%
COc1ccc2c(-c3ccnc(Nc4cccc(OC(F)(F)F)c4)n3)cnn2n1	52.8%	16%	60.8%	32.6%	77.2%	4.32%	16%	28.1%	81.1%	21.2%	73.2%	84.8%	91.7%	51.3%	83%	1.35%	11.4%	2.96%	7.52%	5.36%
COc1cc(Nc2nccc(Nc3ccc4c(C)n[nH]c4c3)n2)cc(OC)c1OC	6.44%	0.88%	7.54%	2.83%	5.43%	1.95%	4.25%	2.79%	17.3%	2.73%	16.1%	-0.29%	1.88%	1.59%	3.91%	2.22%	13.6%	0.66%	3.16%	1.57%
Nc1nc(-c2ccc(F)cc2)c(-c2ccc3ncccc3n2)s1	6.28%	8.98%	37.4%	3.54%	19.8%	3.22%	5.03%	12.1%	20.8%	11%	19.6%	4.79%	13.9%	4.95%	11%	6.33%	25.3%	4.29%	5.05%	3.56%
CCCN(CCS(C)(=O)=O)Cc1ccc(-c2ccc3ncnc(Nc4ccc(OCc5cccc(F)c5)c(Cl)c4)c3c2)o1	3.58%	4.83%	10.8%	4.87%	10.4%	1.93%	2.03%	7.55%	9.2%	6.85%	10.2%	6.46%	11.6%	3.01%	9.25%	2.74%	4.94%	1.68%	3.24%	1.75%
Cc1cccc2c1NC(=O)/C2=N\Nc1ccc(S(N)(=O)=O)cc1	3.84%	1.06%	5.61%	0.89%	1.16%	2.62%	3.24%	3.97%	8.42%	3.71%	7.38%	1.24%	4.95%	2.16%	1.3%	1.94%	4.49%	2.25%	0.43%	2.41%
Fc1ccc(-c2nn3ncccc3c2-c2ccnc(Nc3ccc4c(c3)OCCO4)n2)cc1	0.91%	1.5%	3.37%	0.99%	-1.69%	3.56%	4.44%	19.6%	59.7%	39%	76.1%	-1.25%	-1.1%	-0.3%	4.58%	58.4%	84.9%	2.51%	11.1%	5.61%
CCc1nn2ncccc2c1-c1ccnc(NC2CC2)n1	0.97%	1.95%	4.71%	1.01%	5.27%	1.81%	10.9%	6.96%	9.03%	6.18%	7.53%	-1.75%	9.32%	2.35%	20.9%	2.47%	5.7%	1.85%	3.78%	-0.55%
COc1ccc(-c2nn3ncccc3c2-c2ccnc(Nc3ccc4c(c3)OCCO4)n2)cc1	-0.46%	-0.47%	-2.81%	-0.35%	-3.65%	0.08%	-3.08%	0.99%	2.53%	-0.07%	5.33%	-7.34%	-0.07%	0.08%	-1.16%	13%	64.6%	-0.01%	0.95%	3.56%
CC(C)(CO)CNC(=O)c1ccc2c(c1)/C(=N/Nc1ccc(S(N)(=O)=O)cc1)C(=O)N2	9.15%	-0.06%	7.83%	-0.36%	1%	0.82%	9.64%	23.2%	65.2%	22.4%	66.8%	-4.78%	13.1%	-0.55%	4.55%	-0.59%	8.39%	8.62%	42.1%	1.78%
Fc1ccc(-c2cc(-c3c[nH]nc3-c3ccccn3)ccn2)cc1	0.54%	2.96%	5.69%	-1.65%	-0.27%	3.36%	4.06%	2.14%	2.16%	1.39%	2.88%	1.57%	0.95%	1.68%	4.16%	3.65%	11.3%	6.73%	5.51%	6.42%
COC(=O)c1sc(-n2cnc3cc(OC)c(OC)cc32)cc1OCc1ccccc1C(F)(F)F	0.53%	1.62%	3.44%	-1.47%	-1.98%	3.48%	4.12%	1.51%	4.48%	-0.28%	3.49%	-2.18%	-0.46%	-0.74%	1.47%	3.59%	6.58%	4.72%	5.29%	3.25%
CCn1c(-c2nonc2N)nc2ccccc21	2.22%	1.62%	14.6%	1.02%	7.36%	2.66%	5.28%	3.32%	24%	3.21%	17.4%	1.47%	4.99%	1.45%	4.14%	3.53%	2.53%	1.93%	3.93%	3.48%
CC(C)COC(=O)c1ccc2c(c1)/C(=C/Nc1ccc(S(N)(=O)=O)cc1)C(=O)N2	11.4%	11.9%	57%	12%	53.9%	1.28%	22.4%	34.8%	80.6%	36.1%	82.7%	-0.11%	16.8%	-0.32%	16.9%	0.47%	10.8%	2.73%	31.3%	1.07%
CC1=C(C(=O)Nc2cc(Cl)c3[nH]ncc3c2)C(c2ccc(C(F)(F)F)cc2)CC(=O)N1 (stereo not given)	1.64%	1.66%	2.44%	-1.21%	-0.06%	2.57%	2.68%	0.24%	-1.53%	0.14%	2.19%	-0.91%	-0.78%	-0.54%	2.16%	3.86%	2.16%	7.37%	35.4%	6.64%
NS(=O)(=O)c1ccc(Nc2ncc(-c3ccccc3)o2)cc1	6.65%	6.93%	16%	5.92%	12.5%	2.13%	8.68%	12.9%	43.4%	11.4%	35.4%	9.46%	28.8%	6.48%	24.3%	1.48%	7.69%	2.91%	3.4%	2.41%
Fc1cccc(COc2ccc(Nc3ncnc4sc(-c5ccco5)cc34)cc2Cl)c1	0.86%	3.24%	4.83%	-1.92%	0.72%	3.21%	0.35%	3.67%	6.09%	2.77%	4.97%	-0.44%	5.88%	2.99%	5.88%	1.05%	0.94%	5.22%	5.78%	2.39%
CNC(=O)c1cncc(/C=C/c2ccccc2Cl)c1	0.64%	-0.68%	0.12%	-0.37%	0.88%	1.32%	1.49%	3.11%	8.27%	3.39%	10%	1.58%	2.44%	0.63%	1.63%	-1.14%	-1.36%	0.37%	-1.68%	0.99%
N#Cc1c(NC(=O)c2ccc(F)cc2)sc2c1CCCC2	0.61%	0.28%	3.62%	-0.66%	1.05%	-0.13%	0.26%	0.69%	2.28%	-0.51%	3.45%	-1.95%	-1.66%	-1.19%	-0.61%	2.17%	2.49%	0.39%	1.25%	-1.04%
COc1cc2ncn(-c3cc(OCc4ccccc4C(F)(F)F)c(C(=O)N(C)C)s3)c2cc1OC	0.45%	0.01%	0.74%	0.5%	0.22%	-0.27%	2.19%	0.04%	1.19%	0.03%	1.99%	-1.93%	-0.02%	-0.52%	2.66%	1.07%	2.1%	-1.73%	0.92%	-0.18%
